13 compounds from PubChem BioAssay (NCI) can be followed below.

Structures are written as SMILES. Compounds without any hit were thinned out: in the full panel of roughly 83,000, 20% have a hit.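 Compound tested at a single concentration for 48 hours in 96-well plates; a percent growth value below 10 was scored as active.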 A number with no mark means an inactive call. The source made the active and inactive calls.

Some test systems named below: SK-MEL-2 melanoma; EKVX NSCLC; SN12C renal; UO-31 renal; TK-10 renal; ACHN renal; CAKI-1 renal; A498 renal; CCRF-CEM leukemia; MOLT-4 leukemia.
Test in all cases: NCI-60 one-dose screen, 48 h (100 = growth as untreated, 0 = no growth, -100 = all killed)
Settings in all cases: 10 µM unless noted

`O=C(Cn1cc(CSc2nc3ccccc3o2)nn1)Nc1ccc(F)cc1F`: the growth was 114% with SK-MEL-2 melanoma; 119% in the test on EKVX NSCLC; 96.4% in the test with SN12C renal; 103% in the test with UO-31 renal; 117% in the test on TK-10 renal; 93.9% in the test on ACHN renal. Further, the growth with CAKI-1 renal is 105%; with A498 renal, 112%; with CCRF-CEM leukemia, 113%; with MOLT-4 leukemia, 120%.
For `O=C(Nc1ccc(Oc2cccc(Cl)c2)c(Cl)c1)c1cnccn1`, the growth in the test on SK-MEL-2 melanoma was 43.6%; in the test on EKVX NSCLC, 53.2%; in the test with SN12C renal, 44.4%; with UO-31 renal, 37.3%; in the test on TK-10 renal it was 56.4%; with ACHN renal it was 40%. The growth in the test on CAKI-1 renal is 21.6%; in the test on A498 renal it was 50.2%; in the test with CCRF-CEM leukemia, 16.6%; in the test with MOLT-4 leukemia it was 26.2%.
Regarding `N#Cc1ccc(O)c(C2=NCC(c3ccccc3)O2)c1` (stereo not given), the growth in the test on SK-MEL-2 melanoma is 50.6%; in the test on EKVX NSCLC, 37.1%; in the test with SN12C renal, 41.7%; in the test on UO-31 renal, 20.1%; with TK-10 renal it was 52.2%; with ACHN renal, 40.5%. Besides, the growth was 8.26% (active) in the test with CAKI-1 renal, 63.5% in the test on A498 renal, 28.1% in the test on CCRF-CEM leukemia and 18.7% in the test with MOLT-4 leukemia.
On to `O=C(c1ccccc1)c1ccc(C2CCCCC2)cc1`, for which the growth was 110% in the test with SK-MEL-2 melanoma; 81.9% in the test with EKVX NSCLC; 90.7% in the test with SN12C renal; 98.2% in the test with UO-31 renal; 81.5% in the test with TK-10 renal; 97.1% with ACHN renal. The growth with CAKI-1 renal is 82.2%; with A498 renal, 77.9%; with CCRF-CEM leukemia, 96.2%; with MOLT-4 leukemia it was 104%.
Regarding `CCOC(=O)c1cc(C)n(-c2ccc(C(=O)O)cc2)c1C`, the growth is 32% in the test on SK-MEL-2 melanoma; 118% in the test with EKVX NSCLC; 87.9% with SN12C renal; 86.7% in the test with UO-31 renal; 93.5% in the test on TK-10 renal; 2.34% (active) in the test on ACHN renal. In addition, the growth with CAKI-1 renal was 79.7%; in the test on A498 renal, 111%; in the test on CCRF-CEM leukemia, 92.2%; in the test on MOLT-4 leukemia, 92.3%.
For `C=C(C)[C@@H]1CC[C@]2(CO)CC[C@]3(C)[C@H](CC[C@@H]4[C@@]5(C)CC[C@H](NCO)C(C)(C)[C@@H]5CC[C@]43C)[C@@H]12`, the growth in the test with SK-MEL-2 melanoma was -60.9% (active); in the test on EKVX NSCLC it was 8.09% (active); in the test with SN12C renal it was -92.4% (active); with UO-31 renal, -99.2% (active); in the test with TK-10 renal, -64.8% (active); in the test with ACHN renal, -99.2% (active). The growth with CAKI-1 renal is -96.9% (active); with A498 renal, 79%; with CCRF-CEM leukemia it was -9.15% (active); in the test with MOLT-4 leukemia it was -26.7% (active).
With `O=C(O)CCN1C(=O)/C(=C/C(Cl)=C/c2ccccc2)SC1=S`, the growth was 43.7% with SK-MEL-2 melanoma; 39.1% in the test on EKVX NSCLC; 11.9% with SN12C renal; 35.8% in the test on UO-31 renal; 49.7% with TK-10 renal; -65.3% (active) in the test with ACHN renal. For the same compound, the growth with CAKI-1 renal was 23.8%; with A498 renal, 43.5%; in the test with CCRF-CEM leukemia, 1.73% (active); in the test on MOLT-4 leukemia, 10.6%.
In the case of `Clc1ccc(/C=N\N=C\c2ccc(Cl)c(Cl)c2)cc1Cl`, the growth with SK-MEL-2 melanoma is 18.4%; in the test on EKVX NSCLC, 111%; with SN12C renal, 87.3%; in the test on UO-31 renal, 77.4%; with TK-10 renal, 97.5%; in the test with ACHN renal it was -3.05% (active). Also, the growth with CAKI-1 renal was 33%; in the test on A498 renal, 108%; in the test with CCRF-CEM leukemia, 83.1%; with MOLT-4 leukemia it was 93.1%.
As for `COC(=O)c1cc(N=C2NC(=O)/C(=C/C=C/c3ccccc3)S2)ccc1O`, the growth was 74.1% in the test with SK-MEL-2 melanoma; 53.7% with EKVX NSCLC; 38.6% in the test on SN12C renal; 53.8% with UO-31 renal; 53.2% in the test with TK-10 renal; 46.5% in the test on ACHN renal. Moreover, the growth in the test with CAKI-1 renal is 29%; in the test with A498 renal, 17.6%; in the test with CCRF-CEM leukemia, 20.7%; in the test with MOLT-4 leukemia, 31.7%.
On to `COc1c(B(O)O)cccc1-c1cc(C)c2c(ccc3[nH]ncc32)n1`, for which the growth was 116% in the test with SK-MEL-2 melanoma; 65.8% in the test with EKVX NSCLC; 60.5% in the test with SN12C renal; 21.6% with UO-31 renal; 29.2% with TK-10 renal; 55.7% with ACHN renal. Also, the growth was -17.9% (active) in the test on CAKI-1 renal, 8.91% (active) in the test with A498 renal, 63.3% with CCRF-CEM leukemia and 64.2% in the test on MOLT-4 leukemia.
`O=C(Nc1ccccc1O)c1ccc(CNC(=O)c2sccc2Nc2ccnc(C(F)(F)F)c2)cc1`: the growth is 0.0247% (active) in the test on SK-MEL-2 melanoma; 59.2% with EKVX NSCLC; 57.8% in the test with SN12C renal; 27.2% in the test on UO-31 renal; 4.53% (active) in the test on TK-10 renal; 49.3% in the test on ACHN renal. Moreover, the growth in the test with CAKI-1 renal was 35.2%; in the test with A498 renal, 6.31% (active); in the test on CCRF-CEM leukemia, 10.8%; with MOLT-4 leukemia it was 12.1%.
Take `CCOC(=O)C1=C(c2ccccc2)N=C2SC=C(c3ccc(Cl)cc3)N2C1c1ccc(Cl)cc1` (stereo not given): the growth was 98.2% in the test with SK-MEL-2 melanoma; 69.9% in the test with EKVX NSCLC; 85.5% in the test with SN12C renal; 74.7% in the test with UO-31 renal; 108% in the test with TK-10 renal; 91.3% with ACHN renal. In addition, the growth was 60.7% with CAKI-1 renal, 7.54% (active) in the test on A498 renal, 79.3% in the test with CCRF-CEM leukemia and 31.5% in the test on MOLT-4 leukemia.
Regarding `CC1CCN(CCOc2ccc(CNc3ccc4nc(CCC5CCCCC5)[nH]c4c3)cc2)CC1`, the growth was -49.9% (active) with SK-MEL-2 melanoma; 65% in the test on EKVX NSCLC; 57.9% in the test with SN12C renal; -31.9% (active) with UO-31 renal; 73.1% in the test on TK-10 renal; 54.7% in the test on ACHN renal. For the same compound, the growth in the test with CAKI-1 renal is -4.81% (active); in the test with A498 renal it was 2.94% (active); in the test on CCRF-CEM leukemia, 11.8%; with MOLT-4 leukemia it was 11.2%.
